According to PubChem BioAssay (NCATS):
Values without a mark were called inactive. Activity calls are given as the source filed them. Calls follow the shape of the dose curve; as a rule, active = well fitted inhibition curve with a large enough effect; inconclusive = small, poorly fitted or top-dose-only effect; inactive = no such curve, though single readings can be large or run the other way.

Experiment: qHTS assay for measurement of the activity of small molecule inhibitors on Zika virus induced Caspase-3 activity in human astrocytoma cells (AID 1224859)
Details: SNB-19 ZIKV-induced caspase-3/7, luminescence, 6 h; series mostly up to 45.7 µM; activity change, negative = inhibition: at the top concentration
Text: National Center for Advancing Translational Sciences [NCATS]
Johns Hopkins University School of Medicine
Increase in the Caspase-3 activity indicates an activation of apoptosis cell death pathway caused by Zika virus infection in certain types of neuronal cells including human neural progenitor cells (hNPCs), astrocytes, and astrocytoma cell line (SNB-19). This cell-based caspase-3 activity assay measures the increased caspase-3 activity in the astrocytoma cell line (SNB-19) after a 6-hour Zika virus infection with a luminescence readout. A decrease in the luminescence signal in this assay by small molecule treatment indicates an inhibitory effect of that small molecule on the Zika virus induced caspase-3 activity that may correlate with its effect on reduction of Zika virus caused cell death.
The medium for SNB-19 cells is composed of RPMI 1640 (ATCC, Cat.# 30-2001), 10% fetal bovine serum (FBS) (GE healthcare Life Sciences, Cat.# SH30071.03), and 1% Pen/Strep (Gibco, Cat.# 15140-122). A Caspase-Glo 3/7 assay kit (catalog number G8092; Promega, Madison, WI) was used to detect caspase-3 activity induced by Zika virus infection in human cells. The reagent mixture was reconstituted as described in the protocol from the manufacturer. Polystyrene tissue culture treated and PDL coated white plates were obtained from Greiner Bio-One (Monroe, NC). Cells were seeded in 384- or 1536-well assay plates and cultured at 37 C with 5% CO2 for 16 to 20 hours. The typical cell seeding density in the 1536-well plate assay is 250 cells/well in 3ul medium for SNB-19 cells in tissue culture treated plates. Compounds were added to cells and incubated for one hour before addition of ZIKV solution to cells (2 FFU/cell). After incubation at 37 C with 5% CO2 for 6 hours, the reagent mixture of Caspase-Glo 3/7 assay kit was added to each well, followed by incubation at room temperature for 30 minutes. The luminescence intensity of the assay plates was measured using a ViewLux plate reader (PerkinElmer). Data were normalized by using the cell-containing wells without ZIKV as a negative control (0% induction of caspase 3/7 activity) and wells containing ZIKV infected cells (Caspase-3 activity induced) as a positive control (100% induction of caspase 3 activity). The percentage inhibitions of the increased Caspase-3 activity by small molecule inhibitors were then calculated.
Potency is read from the fitted curve at half-maximal effect.

In order of rising “activity change, negative = inhibition” value:
1. O=C(c1ccc(OCCCc2cnc[nH]2)cc1)C1CC1  -31.9%
2. COc1cccc2c1C(=O)c1c(O)c3c(c(O)c1C2=O)C[C@@](O)(C(=O)CO)C[C@@H]3O[C@H]1C[C@H](N)[C@H](O[C@@H]2CCCCO2)[C@H](C)O1  -29.5%
3. COc1cc(NC(C)CCCN)c2ncccc2c1 (stereo not given)  -25.8%
4. O=C1NC(=O)/C(=C/c2ccc3nccnc3c2)S1  -21%
5. CCCCCCCCCCCCOCCO  -16.2%
6. CN(C)CCn1nnnc1SCC1=C(C(=O)O)N2C(=O)[C@@H](NC(=O)Cc3csc(N)n3)[C@H]2SC1  -14.2%
7. CCCCCCCC/C=C/C(=O)O  -14.1%
8. O=C1CN(/N=C/c2ccc([N+](=O)[O-])o2)C(=O)N1  -13%
9. C=C[C@@H]1CN2CC[C@@H]1C[C@H]2[C@H](O)c1ccnc2ccc(OC)cc12  -12.1%
10. c1ccc2sc(SN3CCOCC3)nc2c1  -9.27%
11. CN1CCc2cccc3c2C1Cc1ccc(O)c(O)c1-3 (stereo not given)  -9.21%
12. CCCCCCCCCCCC(=O)[O][Sn]([CH2]CCC)([CH2]CCC)[O]C(=O)CCCCCCCCCCC  -7.02%
13. CCCCCCOc1ccccc1C(N)=O  -6.21%
14. Cc1nc2ccccc2n1Cc1ccc(Cl)cc1  -5.22%
15. NC[C@@H]1O[C@H](C23CC4CC(CC(C4)C2)C3)Cc2c1ccc(O)c2O  -4.94%
16. CCN(CC)c1ncnc2c1ncn2[C@@H]1O[C@H](COP(=O)(O)OP(=O)(O)C(Br)(Br)P(=O)(O)O)[C@@H](O)[C@H]1O  -3.45%
17. COc1cc2c3cc1Oc1cc(ccc1O)C[C@@H]1c4c(cc(OC)c(O)c4Oc4ccc(cc4)C[C@@H]3N(C)CC2)CC[N+]1(C)C  -3.26%
18. CCCCCCCCc1ccc(-c2ccc(C(=O)O)cc2)cc1  -3.17%
19. COC(=O)c1c(C)[nH]c(C)c1C(=O)c1ccccc1Cc1ccccc1  -2.85%
20. CNC(=O)[C@H]1O[C@@H](n2cnc3c(NCc4ccc(N)cc4)ncnc32)[C@H](O)[C@@H]1O  -1.98%
21. OCC1O[C@H](O)C(Cl)C(O)C1O (stereo not given in full)  -1.52%
22. NC(=O)C(=O)O  -0.138%
23. O=C(O)[C@@H]1C[C@@H](C(=O)O)N1  1.38%
24. CN1C2CCC1CC(OC(=O)C(O)c1ccccc1)C2 (stereo not given)  1.57%
25. Cc1cc(NC(=O)Nc2ccc3c(ccn3C)c2)sn1  3.08%
26. Nc1nc(Cl)nc2c1ncn2[C@@H]1O[C@H](COP(=O)(O)OP(=O)(O)OP(=O)(O)O)[C@@H](O)[C@H]1O  3.31%
27. O=C(O)c1cc(=O)c2ccccc2[nH]1  3.7%
28. O=C(Nc1ccccc1)c1cc([N+](=O)[O-])ccc1Cl  3.96%
29. C#C[C@]1(O)CC[C@H]2[C@@H]3CCC4=Cc5oncc5CC4(C)[C@H]3CCC21C (stereo not given in full)  6%
30. CC(=O)N[C@H](C(=O)O)C(C)(C)SN=O  6.93%
31. NC(CCCP(=O)(O)O)C(=O)O (stereo not given)  7.67%
32. CN1CCC[C@H]1c1cccnc1  7.83%
33. CSc1nc(N)c2ncn([C@@H]3O[C@H](COP(=O)(O)OP(=O)(O)OP(=O)(O)O)[C@@H](O)[C@H]3O)c2n1  13.2%
34. COc1ccccc1N1CCN(CCCCNS(=O)(=O)c2cccc3c(N(C)C)cccc23)CC1  13.7%
35. COc1cccc(C(=O)NCCN2CCN(c3ccc(Cl)cc3)CC2)c1  31.1%
36. CNC(=O)[C@H]1O[C@@H](n2cnc3c(NCc4cccc(I)c4)ncnc32)[C@H](O)[C@@H]1O  31.2%
37. CN(C)c1ccc(C(=C2C=CC(=[N+](C)C)C=C2)c2ccccc2)cc1  47.3%
38. CCCCCCCCCCCCCCCC(=O)NCC(COP(=O)([O-])OCC[N+](C)(C)C)OCC (stereo not given)  84.3%

With `CN(C)c1ccc(/C=C2\C(=O)Nc3ccccc32)cc1` the Potency was 10 µM (active).
For `CC(C(=O)O)c1ccc(C(=O)c2ccccc2)s1` (stereo not given), the Potency was 14.1 µM (active).
